{"source": "PubChem BioAssay", "note": "Calls of active or inactive are those of the source.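 Rule for the calls: active = Her2 level under about 52% in both replicate screens, with viability over 70% of control (limit read from the data); inconclusive = Her2 under the limit in one screen only, or viability under 70%; inactive = Her2 level above the set limit.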", "data": [{"molecular_target": "Receptor tyrosine-protein kinase erbB-2 (Homo sapiens) (UniProt P04626)", "sequence (P04626 whole entry, looked up)": "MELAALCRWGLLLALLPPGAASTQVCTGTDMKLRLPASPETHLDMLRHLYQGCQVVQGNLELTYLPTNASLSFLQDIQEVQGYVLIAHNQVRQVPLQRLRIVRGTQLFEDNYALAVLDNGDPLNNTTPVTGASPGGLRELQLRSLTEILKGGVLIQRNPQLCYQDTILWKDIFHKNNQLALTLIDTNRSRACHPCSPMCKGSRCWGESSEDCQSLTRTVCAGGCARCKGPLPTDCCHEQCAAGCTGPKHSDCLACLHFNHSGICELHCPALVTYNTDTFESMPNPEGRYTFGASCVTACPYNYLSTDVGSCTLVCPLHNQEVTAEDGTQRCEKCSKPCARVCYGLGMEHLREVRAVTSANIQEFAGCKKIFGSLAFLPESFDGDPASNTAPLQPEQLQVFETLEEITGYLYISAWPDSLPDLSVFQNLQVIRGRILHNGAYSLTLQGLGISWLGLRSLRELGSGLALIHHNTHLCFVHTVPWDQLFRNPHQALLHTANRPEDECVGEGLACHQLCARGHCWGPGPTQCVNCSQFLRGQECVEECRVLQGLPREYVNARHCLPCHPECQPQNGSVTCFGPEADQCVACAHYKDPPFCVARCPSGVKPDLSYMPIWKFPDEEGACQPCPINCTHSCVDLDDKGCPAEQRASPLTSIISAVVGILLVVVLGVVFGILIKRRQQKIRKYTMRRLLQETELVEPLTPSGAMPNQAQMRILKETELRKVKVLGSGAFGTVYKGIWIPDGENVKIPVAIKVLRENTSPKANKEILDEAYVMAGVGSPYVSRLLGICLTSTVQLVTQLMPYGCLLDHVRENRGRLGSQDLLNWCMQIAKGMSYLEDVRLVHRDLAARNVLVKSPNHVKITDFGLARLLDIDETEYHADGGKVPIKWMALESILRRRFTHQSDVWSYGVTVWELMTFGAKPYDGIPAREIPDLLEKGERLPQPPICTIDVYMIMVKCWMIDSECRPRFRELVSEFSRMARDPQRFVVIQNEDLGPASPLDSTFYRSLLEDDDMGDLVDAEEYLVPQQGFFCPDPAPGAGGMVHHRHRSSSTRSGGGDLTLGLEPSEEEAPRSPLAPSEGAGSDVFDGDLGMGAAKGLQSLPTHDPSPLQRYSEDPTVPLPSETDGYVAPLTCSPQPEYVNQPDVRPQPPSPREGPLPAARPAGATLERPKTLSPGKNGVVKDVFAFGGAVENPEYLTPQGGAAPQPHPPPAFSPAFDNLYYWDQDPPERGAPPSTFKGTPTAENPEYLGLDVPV", "assay": "Her2 expression decrease, cell viability multiplex – SKBR3 breast tumor cells, AlphaScreen, ATP viability, primary screen (AID 461);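 note: lower value means less Her2 protein in the cells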", "conditions": "18-24 h, at 10 µM, active compounds read low", "values": [{"smiles": "Cc1ccc(-c2nc(N)n(C(=O)c3cccnc3)n2)cc1", "Her2 level": "87.5% (inactive)"}, {"smiles": "COc1ccccc1N1CCN(C(=O)c2ccc3nc(-c4ccco4)c(-c4ccco4)nc3c2)CC1", "Her2 level": "79.5% (inactive)"}, {"smiles": "Cc1ccc(OCC(=O)N2CCN(C(=O)CCC3CCCC3)CC2)cc1", "Her2 level": "93.5% (inactive)"}, {"smiles": "O=c1c2[nH]c3cccc(Cl)c3c2ncn1CCN1CCCCC1", "Her2 level": "83.5% (inactive)"}, {"smiles": "O=C(CS(=O)(=O)c1cn(Cc2ccc(Cl)cc2)c2ccccc12)N1CCOCC1", "Her2 level": "92.5% (inactive)"}, {"smiles": "CCCC(=O)Nc1ccc(NC(=O)c2ccccc2OC)cn1", "Her2 level": "101% (inactive)"}, {"smiles": "CC(C)CCNC(=O)C(c1ccco1)N(CC1CCCO1)C(=O)Cn1nnc2ccccc21", "note": "(stereo not given)", "Her2 level": "100% (inactive)"}, {"smiles": "Cn1cnnc1Sc1nc2c(c(=O)n(C)c(=O)n2C)n1C", "Her2 level": "98.5% (inactive)"}, {"smiles": "CC(CCc1ccccc1)NC(=O)c1ccc(Br)o1", "note": "(stereo not given)", "Her2 level": "86% (inactive)"}, {"smiles": "O=C1CC(c2ccsc2)c2cc3c(cc2N1)OCCO3", "note": "(stereo not given)", "Her2 level": "98.5% (inactive)"}, {"smiles": "Nc1nonc1-n1nnc(C(=O)c2ccccc2)c1-c1ccccc1", "Her2 level": "100% (inactive)"}, {"smiles": "C#CC1(O)CC(C)N(C)C(C)C1", "note": "(stereo not given)", "Her2 level": "85% (inactive)"}, {"smiles": "Cc1ccc(S(=O)(=O)CCC(=O)Nc2ccc3c(c2)OCO3)cc1", "Her2 level": "84.5% (inactive)"}, {"smiles": "Cc1ccc(C)c2[nH]c(=O)c(CCNC(=O)c3ccc(Br)o3)cc12", "Her2 level": "87% (inactive)"}, {"smiles": "O=c1c2ccccc2nc(SCc2cn3ccsc3n2)n1-c1ccc(F)cc1", "Her2 level": "102% (inactive)"}, {"smiles": "Cn1c(SCC(=O)c2ccc(-c3ccccc3)cc2)nnc1-c1ccco1", "Her2 level": "93.5% (inactive)"}, {"smiles": "O=C(NCCSCc1ccco1)Nc1cccc(Cl)c1", "Her2 level": "95% (inactive)"}, {"smiles": "Cn1nnc2c(sc3nc(N4CCOCC4)c4c(c32)CCCC4)c1=O", "Her2 level": "114% (inactive)"}, {"smiles": "CCOc1cc(NC(=O)c2ccco2)c(OCC)cc1NC(=O)COc1ccccc1C", "Her2 level": "77.5% (inactive)"}, {"smiles": "CCOc1ccc(OCC)c2sc(C)nc12", "Her2 level": "94% (inactive)"}, {"smiles": "COC(=O)c1[nH]c2ccccc2c1NS(=O)(=O)c1ccc(OC)cc1OC", "Her2 level": "82% (inactive)"}, {"smiles": "CC(NC(=O)c1ccco1)c1ccc2c(c1)OCCO2", "note": "(stereo not given)", "Her2 level": "95.5% (inactive)"}, {"smiles": "CCC(C)NC(=O)CSC1=Nc2ccccc2C2=NC(CC(=O)NCc3ccccc3)C(=O)N12", "note": "(stereo not given)", "Her2 level": "88% (inactive)"}, {"smiles": "Cc1nnc(N(C)C(=O)c2cccnc2)s1", "Her2 level": "110% (inactive)"}, {"smiles": "COc1ccc(N2C(=O)C3CCCN3C2c2ccc(F)cc2)cc1Cl", "note": "(stereo not given)", "Her2 level": "93.5% (inactive)"}, {"smiles": "CCCn1c(SCC(=O)Nc2nnc(-c3ccccc3)s2)nnc1-c1ccccn1", "Her2 level": "112% (inactive)"}, {"smiles": "CN(C1CCCCC1)S(=O)(=O)c1ccc(S(=O)(=O)N2CCCC2)cc1", "Her2 level": "92% (inactive)"}, {"smiles": "O=C(CN1CCN(C2CCCCC2)CC1)Nc1ccccc1-c1ccccc1", "Her2 level": "61% (inactive)"}, {"smiles": "COc1cccc(-n2nnc3c(=O)n(Cc4cccc(F)c4)cnc32)c1", "Her2 level": "104% (inactive)"}, {"smiles": "Cc1ccc(-n2c(SCC3CCCCO3)nnc2-c2ccco2)cc1", "note": "(stereo not given)", "Her2 level": "83% (inactive)"}, {"smiles": "Cc1ccc(-n2nnnc2SCC(=O)N2CCc3ccccc3C2)cc1", "Her2 level": "82.5% (inactive)"}, {"smiles": "CCOC(=O)c1cccc(NC(=O)C2CCN(S(=O)(=O)c3cccs3)CC2)c1", "Her2 level": "96% (inactive)"}, {"smiles": "CCn1c(CSc2ncccn2)nnc1SCC(=O)N1c2ccccc2CC1C", "note": "(stereo not given)", "Her2 level": "87.5% (inactive)"}, {"smiles": "Cc1cc(C(=O)Nc2sc3c(c2C#N)CCCCC3)cs1", "Her2 level": "92.5% (inactive)"}, {"smiles": "CCN(CC)c1ccc2c(C)c(-c3ccc(N)cc3)c(=O)oc2c1", "Her2 level": "84.5% (inactive)"}, {"smiles": "N#CC(C(=O)Nc1ccc(Cl)c(Cl)c1)=C1Nc2ccccc2N1", "Her2 level": "72.5% (inactive)"}, {"smiles": "CCn1nnnc1SCC(=O)N1CCOCC1", "Her2 level": "91% (inactive)"}, {"smiles": "CCN(CC(=O)NCc1cccs1)C(=O)c1cc(S(=O)(=O)N2CCOCC2)ccc1C", "Her2 level": "118% (inactive)"}, {"smiles": "O=C(Nc1ccc2c(c1)OCO2)c1ccc(Br)c(S(=O)(=O)N2CCCC2)c1", "Her2 level": "80.5% (inactive)"}, {"smiles": "COc1ccc(CNS(=O)(=O)c2ccc3oc(C(=O)O)c(C)c3c2)cc1", "Her2 level": "93% (inactive)"}]}]}
